Source: PubChem BioAssay (The Scripps Research Institute Molecular Screening Center)
DAX1 inh-1 = DAX1 (NR0B1) inhibition, primary screen. inhibition, % at 6.8 µM. HEK293T StAR-luciferase reporter, SF-1/DAX-1 repression relief. hit rate 1.1% among 370,000;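 active = inhibition above the mean over all tested compounds plus 3 SD, cut at about 3.6% in these data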;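 note: higher inhibition means more luminescence from relief of DAX-1 repression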
hcDAF12 agonist = activators of H. contortus DAF-12 nuclear receptor. HEK293 hcDAF-12 lit1-tk-luc reporter, luminescence; 0% DMSO, 100% Δ7-dafachronic acid. AID 652067. hit rate 1.4% among 370,000. activation, % at 6.8 µM;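 active = activation above the mean of all tested compounds plus 3 SD, cut at about 5.5% in these data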
SMARCA2 act = SMARCA2 function activation, primary screen | MG213 cells, MMTV-luciferase reporter, dexamethasone, overnight | activation, % at 9.1 µM | hit rate 1% among 370,000; in the data active = activation above about 7.8%
hgDAF12 agonist = agonists of H. glycines DAF-12 nuclear receptor | HEK293 GAL4-hgDAF12 UAS-luciferase reporter, agonist luminescence; normalized to butyrate control | activation, % at 6.8 µM | hit rate 1.8% among 370,000;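 active = activation above a cutoff set at the mean of all screened compounds plus 3 SD, cut at about 10% in these data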
DAX1 inh-2 = NR0B1 (DAX1) inhibition | hit rate 0.99% among 340,000 | HEK293 Gal4-DAX1 luciferase reporter, luminescence | inhibition, % at 6.75 µM | AID 504766;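 active = inhibition above the mean over all tested compounds plus 3 SD, cut at about 4.2% in these data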;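 note: inhibition shows as a rise in luminescence from relieved DAX1 repression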
Target sequence (P51843 207-470 limits assumed): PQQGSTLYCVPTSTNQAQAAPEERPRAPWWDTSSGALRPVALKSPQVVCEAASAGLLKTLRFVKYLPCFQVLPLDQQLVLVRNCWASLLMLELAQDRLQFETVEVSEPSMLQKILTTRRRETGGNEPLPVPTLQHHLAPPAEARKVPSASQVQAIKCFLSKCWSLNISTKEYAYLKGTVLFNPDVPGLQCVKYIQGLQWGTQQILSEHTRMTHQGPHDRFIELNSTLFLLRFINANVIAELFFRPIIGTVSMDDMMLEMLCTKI
ssDAF12 agonist = S. stercoralis DAF-12 activation, primary screen | activation, % at 6.8 µM | hit rate 1% among 370,000 | HEK293 ssDAF-12/GRIP1 lit1-tk-luc reporter, luminescence; % of 3 µM dafachronic acid response;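 active = activation above the mean over all tested compounds plus 3 SD, cut at about 0.9% in these data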
DAX1 conf = NR0B1 (human) inhibition, confirmation | hit rate 87% among 2,400 | AID 652134 | shares compounds with DAX1 inh-1 | inhibition, % at 6.8 µM | HEK293T StAR-promoter luciferase reporter, SF-1/DAX-1 repression;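 active = inhibition above the average of every tested compound plus 3 SD, cut at about 3.8% in these data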;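 note: active compounds raise luminescence by relieving repression of the StAR reporter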
SF1 mutant ctr = nonselective inhibitor or artifact in SF-1 mutant DAX1 counter-screen | HEK293 StAR-luciferase, SF-1 AF2 mutant, luminescence | inhibition, % at 6.8 µM | shares compounds with DAX1 inh-1 | hit rate 78% among 2,400 | AID 652136;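 active = inhibition above the mean of all tested compounds plus 3 SD, cut at about 3% in these data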
SMARCA2 conf = confirmation of SMARCA2 (BRM) function activators; shares compounds with SMARCA2 act; MG213 cells, MMTV-luciferase with dexamethasone, luminescence, overnight; MG213 cells expressing E1A, Rb sequestered; DMSO wells 0%, reference activator 100%; activation, % at 9.1 µM; hit rate 30% among 3,500; AID 652260;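 active = activation above its plate's cutoff, the mean activation of tested wells plus 3 SD, cut at about 7.9% in these data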
VP16 Luc act = counter-screen for SMARCA2 activators: GAL4-VP16 luciferase reporter activation; shares compounds with SMARCA2 act; HEK293 GAL4-VP16 pG5luc reporter, luciferase luminescence; scaled: DMSO wells 0%, SAHA wells 100%; activation, % at 9.1 µM; hit rate 41% among 3,500; AID 686939;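 active = activation above the solvent-only control well mean plus 3 SD, averaged across control plates, cut at about 5.2% in these data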
LXR ag = LXR-beta agonism as hcDAF-12 counter-screen; shares compounds with hcDAF12 agonist; HEK293 Gal4-LXR tk-luc reporter, luminescence, 24 h; normalized: DMSO 0%, positive control 100%; activation, % at 6.8 µM; 3,400 tested, under 10 active;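 active = mean percent activation of the reporter above a cutoff set as the average over tested compounds plus their standard deviation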
hcDAF12 ag = hcDAF-12 agonism, confirmation assay; hit rate 61% among 3,400; shares compounds with hcDAF12 agonist; HEK293 hcDAF-12 lit1-tk-luc reporter, luminescence; % of Δ7-dafachronic acid response; AID 743032; activation, % at 6.8 µM;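 active = mean activation across triplicate tests above the threshold derived from the earlier primary screen, cut at about 5.5% in these data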
hgDAF12 ag = confirmation of H. glycines DAF-12 agonists. activation, % at 6.8 µM. AID 743050. shares compounds with hgDAF12 agonist. HEK293 GAL4-hgDAF12 luciferase reporter, agonist mode; percent of butyrate response. hit rate 80% among 3,300;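 active = mean activation over triplicate wells above the hit cutoff derived from the earlier primary screen, cut at about 11% in these data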
LXR ag 2 = activates human LXR-beta, counter-screen for DAF-12 agonists. shares compounds with hgDAF12 agonist. HEK293 Gal4-LXR luciferase reporter, 24 h. activation, % at 6.8 µM. 3,300 tested, under 10 active;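 active = mean activation of the triplicate above a set limit carried over from the primary screen, none filed active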
Hits are given with their value; – = inactive; · = no result given. Sampled rows, rich in hits. Any-hit rate of the full collection: about 4.8%.

SMILES	DAX1 inh-1	hcDAF12 agonist	SMARCA2 act	hgDAF12 agonist	DAX1 inh-2	ssDAF12 agonist	DAX1 conf	SF1 mutant ctr	LXR ag	hcDAF12 ag	hgDAF12 ag	LXR ag 2	others
C/C(=N\NC(=O)c1nn(C)c(C)c1Br)c1ccc(NC(=O)c2ccoc2C)cc1	5.5	8.5	–	20	–	–	–	–	–	–	–	–
Cc1ccc(C(=O)CNc2cc(C)ccc2C)cc1	–	–	–	–	–	–	·	·	·	·	·	·
CC(c1ccccc1)N1CC[C@H]2C=CC[C@@H](C(=O)Nc3ccc(F)c(F)c3)[C@H]2C1=O (some centres not stated)	·	–	·	–	·	–	·	·	·	·	·	·
COc1ccc(C2C(C(=O)N3CCN(c4ccccn4)CC3)CCC(=O)N2c2ccc(OC)cc2)cc1 (configuration not stated)	–	–	–	–	–	–	·	·	·	·	·	·
CCNC(=S)NNC(=O)c1cc(-c2ccc(OC)cc2)nc2ccccc12	5.5	–	–	18.3	–	–	15.1	8.8	·	·	17.7	–
Cc1cc(N2CCN(CC(C)(C)O)C[C@@H]2C)ccc1N1CCN(CC(C)(C)O)[C@H](C)C1	–	–	–	–	·	–	·	·	·	·	·	·
C(=N\Nc1nc2ccccc2s1)/c1ccc2c(c1)OCO2	8.2	17	–	17	–	4.5	19	12	–	9.6	24	–
O=C(COC(=O)c1ccc([N+](=O)[O-])o1)Nc1ccc(F)cc1	–	–	–	–	–	–	·	·	·	·	·	·
O=C(CCCc1ccccn1)c1cccc2ccccc12	5.6	12	–	15	–	1.1	13	5.7	–	9.6	15	–
O=c1c2cc(-c3ccccc3)sc2nc2n1CCC2	5.4	–	–	20	·	–	15	7.7	·	·	18	–
O=S1(=O)N[C@H](Cc2ccccc2)COc2cc(F)ccc21	–	–	–	–	·	–	·	·	·	·	·	·
O=C(O)c1ccc(N/N=C/c2cc3ccccc3nc2Cl)cc1	5.4	5.6	13	17	4.3	–	14	5.7	·	·	12	–	SMARCA2 conf=–;VP16 Luc act=12
Cn1cccc1C(=O)C(=O)Nc1ccc(Cl)cc1	5.1	11	–	14	–	1.4	15	9.2	–	8.6	20	–
Cc1ccc(-c2c(NC(=O)Nc3ccccc3)nc3ncccn23)cc1	–	–	–	–	·	–	·	·	·	·	·	·
O=C1c2ccccc2S(=O)(=O)N1CC1CC(c2ccc(Cl)cc2)=NO1 (configuration not stated)	4.8	6.7	–	15	–	–	14	7.5	–	–	14	–
